The source of these data is PubChem BioAssay (NCATS).

Each structure is given as a SMILES string. Results filed as inconclusive are left out. Entries that show only a call come without a potency. Calls of active or inactive are those of the source. Calls follow the shape of the dose curve; as a rule, active = well fitted cell-killing curve with a large enough effect; inconclusive = small, poorly fitted or top-dose-only effect, or effect the other way; inactive = flat fitted curve, though single readings scatter.

For this assay, the system named is Es-2. As to the kind of experiment: Primary qHTS to identify gynecologic anti-cancer compounds using libraries of approved drugs and bioactive compounds (AID 1345084). Also: nearly all actives have a fitted effect of over 55% in size. The conditions noted are these: Gynecologic cancer cell panel viability, ATPlite luminescence, 48 h; series mostly up to 57.5 µM. The procedure, abridged:
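Measured: luminescence after ATPlite addition (15 min, RT). Exposure: 48 h, 37 C, 5% CO2.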
Consider `O=C1NCc2nc3ccccc3c(=O)n2C1Cc1c[nH]c2ccccc12` (centres undefined), for which the Potency result was “inactive”.

As to `CC1=CC(=O)CC(C)(C)C1CCC(C)OC1OC(COC(=O)c2cc(O)c(O)c(O)c2)C(O)C(O)C1O` (centres undefined), the Potency entry is “inactive”.

Consider `CC1C/C=C/C=C\CCCCC(O)C/C=C/C(=O)O1` (centres undefined), for which the Potency result was “inactive”.

Turning to `CO[C@@]12CC3[C@@H]([C@@H](O)[C@@H](OC(C)=O)C4[C@](C)(COC(C)=O)CCC[C@]34C)[C@@H](C)C1=CC(=O)O2` (some centres undefined), the Potency result was “inactive”.

On to `CC1(C)CCCC2(C)C(CO)C3CCC2C31` (centres undefined), for which the Potency result is “inactive”.

As to `O=C(O[C@H]1[C@@H]2C=CO[C@@H](O[C@@H]3O[C@H](CO)[C@@H](O)[C@H](O)[C@H]3O)[C@@H]2[C@@]2(CO)O[C@@H]12)c1ccc(O)c(O)c1`, the Potency result is “inactive”.

On to `C=CC(C)(C)C12CC3C(=O)NC(Cc4cnc[nH]4)C(=O)N3C1Nc1ccccc12` (centres undefined), for which the Potency entry was “inactive”.

In the case of `C=C1C2=CC(O)C(C)C1(C)CC/C(C)=C/CCC1(C)OC1C2=O` (centres undefined), the Potency result was “inactive”.

On to `C[C@H]1CN(C[C@H](Cc2ccccc2)C(=O)NCC(=O)O)CC[C@@]1(C)c1cccc(O)c1`, for which the Potency entry was “inactive”.

For the compound `Cn1c(=O)cc(N2CCCC(N)C2)n(Cc2ccccc2C#N)c1=O` (centres undefined), the Potency entry was “inactive”.

For the compound `CCC[C@@H]1C[C@@H](C(=O)N[C@@H]([C@H]2O[C@H](SC)[C@H](OP(=O)(O)O)[C@@H](O)[C@H]2O)[C@H](C)Cl)N(C)C1`, the Potency entry was “inactive”.

With `COc1cc(/C=C/CO)ccc1O[C@@H]1O[C@H](CO)[C@@H](O)[C@H](O)[C@H]1O`, the Potency entry was “inactive”.

Consider `CC1(O)CCC2C(C(=O)O)=COC(OC3OC(CO)C(O)C(O)C3OC(=O)/C=C/c3ccc(O)cc3)C21` (centres undefined), for which the Potency result was “inactive”.

Regarding `C[C@@H](Nc1cc(NS(=O)(=O)N2CCC2)nc(SCc2cccc(F)c2F)n1)[C@@H](O)CO`, the Potency result was “inactive”.
